Experimental findings from PubChem BioAssay (NCI) are described below.

Structures are written as SMILES. The panel holds about 83,000 compounds, 20% with a hit somewhere; the sample as a whole holds those more often.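 Cells were grown in 96-well plates and exposed to the test compound at a single concentration for 48 hours; results are reported as percent growth, with values below 10 considered active.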 A number with no mark means an inactive call. Calls of active or inactive are those of the source.

Among the test systems are SK-MEL-2 melanoma; EKVX NSCLC; SN12C renal; UO-31 renal; TK-10 renal; ACHN renal; CAKI-1 renal; A498 renal; CCRF-CEM leukemia; MOLT-4 leukemia; SR leukemia; RPMI-8226 leukemia; OVCAR-8 ovarian; OVCAR-5 ovarian; OVCAR-4 ovarian; SK-OV-3 ovarian; IGROV1 ovarian; OVCAR-3 ovarian; HS 578T breast; NCI/ADR-RES ovarian.
Holding throughout (assay): NCI-60 one-dose screen, 48 h (100 = growth as untreated, 0 = no growth, -100 = all killed)
What all share (conditions): 10 µM unless noted

Take `COc1cc(CN(c2ccc(C)cc2)C2OC(=O)c3ccccc32)cc(OC)c1OC` (stereo not given): the growth in the experiment on SK-MEL-2 melanoma was 55%; in the experiment with EKVX NSCLC, 71.8%; in the experiment with SN12C renal, 50.1%; in the experiment on UO-31 renal, 59.7%; with TK-10 renal, 93.3%; with ACHN renal, 56.3%. Also, the growth was 49.3% in the experiment on CAKI-1 renal; 51.7% with A498 renal; 11.5% in the experiment on CCRF-CEM leukemia; 17.9% in the experiment on MOLT-4 leukemia; -6.82% (active) in the experiment on SR leukemia; 85.4% in the experiment on RPMI-8226 leukemia. Further, the growth is 50.1% with OVCAR-8 ovarian; 40.3% in the experiment on OVCAR-5 ovarian; 65.9% in the experiment with OVCAR-4 ovarian; -6.21% (active) in the experiment with SK-OV-3 ovarian; 46.2% in the experiment on IGROV1 ovarian; 6.21% (active) in the experiment with OVCAR-3 ovarian. Besides, the growth with HS 578T breast was 59.5%; in the experiment on NCI/ADR-RES ovarian it was -16.7% (active).
On to `O=C1/C(=C/N2N=C(c3ccc(Cl)cc3)CC2c2ccccc2O)SC(=S)N1c1cccc(C(F)(F)F)c1` (stereo not given), for which the growth in the experiment on SK-MEL-2 melanoma was 90.7%; in the experiment on EKVX NSCLC, 52.5%; in the experiment on SN12C renal, 52.6%; with UO-31 renal it was 24.9%; in the experiment on TK-10 renal it was 78.3%; in the experiment with ACHN renal, 55.3%. Further, the growth is 55.5% in the experiment on CAKI-1 renal; 65.8% with A498 renal; 30% in the experiment with CCRF-CEM leukemia; 8.36% (active) in the experiment on MOLT-4 leukemia; 42% in the experiment with SR leukemia; 25.4% in the experiment on RPMI-8226 leukemia. For the same compound, the growth in the experiment on OVCAR-8 ovarian is 59.7%; with OVCAR-5 ovarian, 82.3%; in the experiment on OVCAR-4 ovarian it was 37%; in the experiment with SK-OV-3 ovarian, 74%; in the experiment with IGROV1 ovarian, 43.7%; with OVCAR-3 ovarian it was 54.6%. In addition, the values for the growth in the experiment on HS 578T breast and in the experiment on NCI/ADR-RES ovarian were 71% and 56.4%, respectively.
`COc1ccc(-c2conc2-n2nc(-c3ccccc3)nc2-c2ccccc2)cc1`: the growth in the experiment on SK-MEL-2 melanoma was 103%; in the experiment on EKVX NSCLC, 101%; in the experiment with SN12C renal it was 101%; with UO-31 renal it was 73.2%; in the experiment on TK-10 renal, 137%; in the experiment on ACHN renal it was 97.2%. Moreover, the growth was 83.8% in the experiment on CAKI-1 renal; 120% with A498 renal; 106% with CCRF-CEM leukemia; 99.1% with MOLT-4 leukemia; 76.2% in the experiment on SR leukemia; 106% in the experiment on RPMI-8226 leukemia. In addition, the growth in the experiment on OVCAR-8 ovarian was 110%; in the experiment with OVCAR-5 ovarian it was 104%; in the experiment with OVCAR-4 ovarian, 104%; with SK-OV-3 ovarian, 107%; with IGROV1 ovarian, 101%; with OVCAR-3 ovarian it was 131%. Further, the results for the growth in the experiment on HS 578T breast and in the experiment on NCI/ADR-RES ovarian were 111% and 99.1%, respectively.
For the compound `CN1C2CCC1/C(=C\c1ccc(Cl)cc1)C(=O)/C2=C/c1ccc(Cl)cc1`, the growth with SK-MEL-2 melanoma was 56.7%; with EKVX NSCLC, 84.4%; in the experiment with SN12C renal, 63.2%; in the experiment with UO-31 renal, 58.4%; in the experiment on TK-10 renal, 79%; in the experiment on ACHN renal it was 75.7%. The growth was 68% in the experiment with CAKI-1 renal; 78.5% in the experiment with A498 renal; 24.4% in the experiment with CCRF-CEM leukemia; 16.4% in the experiment with MOLT-4 leukemia; 24.5% in the experiment on SR leukemia; 20.2% in the experiment with RPMI-8226 leukemia. The growth is -27.1% (active) in the experiment with OVCAR-8 ovarian; 102% with OVCAR-5 ovarian; 63.5% with OVCAR-4 ovarian; 93.4% with SK-OV-3 ovarian; 68.8% in the experiment with IGROV1 ovarian; 46% in the experiment on OVCAR-3 ovarian. In addition, the growth is 75.5% in the experiment with HS 578T breast and 43.7% with NCI/ADR-RES ovarian.
For `CCCCCCCCCCCCC1CCC(=O)O1` (stereo not given), the growth in the experiment with SK-MEL-2 melanoma is 103%; with EKVX NSCLC, 92.7%; in the experiment with SN12C renal, 98.9%; in the experiment with UO-31 renal, 92.5%; with TK-10 renal, 102%; with ACHN renal it was 97.3%. For the same compound, the growth was 91.6% with CAKI-1 renal; 96.2% with A498 renal; 105% in the experiment with CCRF-CEM leukemia; 95.5% in the experiment with MOLT-4 leukemia; 93.6% in the experiment with SR leukemia; 97.4% in the experiment with RPMI-8226 leukemia. The growth is 108% in the experiment on OVCAR-8 ovarian; 85.4% in the experiment with OVCAR-5 ovarian; 94.1% in the experiment on OVCAR-4 ovarian; 102% with SK-OV-3 ovarian; 86.7% in the experiment with IGROV1 ovarian; 105% in the experiment with OVCAR-3 ovarian. The growth in the experiment on HS 578T breast was 108%; with NCI/ADR-RES ovarian, 100%.
Consider `CCCCCCCCCCCCNC(=O)N[C@H](C(=O)N[C@H]1/C=C/CCNC(=O)/C=C/[C@H](C)NC1=O)C(C)C`, for which the growth in the experiment on SK-MEL-2 melanoma is 8.32% (active); in the experiment with EKVX NSCLC, 25%; in the experiment on SN12C renal, -42.4% (active); in the experiment on UO-31 renal it was 36.7%; with TK-10 renal it was 8.32% (active); with ACHN renal it was 16.6%. For the same compound, the growth in the experiment on CAKI-1 renal was 35.8%; with A498 renal it was -55.3% (active); in the experiment with CCRF-CEM leukemia it was -5.12% (active); with MOLT-4 leukemia, -29% (active); in the experiment with SR leukemia it was -22.7% (active); in the experiment on RPMI-8226 leukemia, 41.1%. In addition, the growth is 11.5% in the experiment with OVCAR-8 ovarian; -83.7% (active) in the experiment with OVCAR-5 ovarian; 3.35% (active) with OVCAR-4 ovarian; -42.6% (active) with SK-OV-3 ovarian; -32.9% (active) in the experiment on IGROV1 ovarian; -44.3% (active) in the experiment on OVCAR-3 ovarian. Further, the values for the growth in the experiment on HS 578T breast and with NCI/ADR-RES ovarian were 49.5% and 94.4%, respectively.
Turning to `COc1ccc(C(=O)C(CN(C)C)c2ccc(OC)cc2)cc1` (stereo not given), the growth is 75.1% in the experiment on SK-MEL-2 melanoma; 90.7% in the experiment with EKVX NSCLC; 62.5% in the experiment with SN12C renal; 67.9% with UO-31 renal; 52% in the experiment with TK-10 renal; 54.1% with ACHN renal. Besides, the growth in the experiment on CAKI-1 renal was 73.9%; in the experiment with A498 renal it was 64.4%; in the experiment on CCRF-CEM leukemia, 3.8% (active); in the experiment with MOLT-4 leukemia, 52.9%; in the experiment with SR leukemia, 0.837% (active); in the experiment with RPMI-8226 leukemia it was 1.35% (active). Also, the growth in the experiment with OVCAR-8 ovarian was 42.2%; in the experiment with OVCAR-5 ovarian, 94.8%; with OVCAR-4 ovarian, 73.1%; in the experiment with SK-OV-3 ovarian, 98.8%; in the experiment with IGROV1 ovarian, 86.9%; in the experiment on OVCAR-3 ovarian it was -4.36% (active). In addition, the growth was 92.2% in the experiment with HS 578T breast and 67.3% in the experiment with NCI/ADR-RES ovarian.
